In paper PMC5700166 one finds binding signal data, which are given here for 3 sequences.

This assay has as its target T1, GST-Nv-NF-kB (Ser allele) (Nematostella vectensis, UniProt A7UNT2 2-411).
T1 sequence: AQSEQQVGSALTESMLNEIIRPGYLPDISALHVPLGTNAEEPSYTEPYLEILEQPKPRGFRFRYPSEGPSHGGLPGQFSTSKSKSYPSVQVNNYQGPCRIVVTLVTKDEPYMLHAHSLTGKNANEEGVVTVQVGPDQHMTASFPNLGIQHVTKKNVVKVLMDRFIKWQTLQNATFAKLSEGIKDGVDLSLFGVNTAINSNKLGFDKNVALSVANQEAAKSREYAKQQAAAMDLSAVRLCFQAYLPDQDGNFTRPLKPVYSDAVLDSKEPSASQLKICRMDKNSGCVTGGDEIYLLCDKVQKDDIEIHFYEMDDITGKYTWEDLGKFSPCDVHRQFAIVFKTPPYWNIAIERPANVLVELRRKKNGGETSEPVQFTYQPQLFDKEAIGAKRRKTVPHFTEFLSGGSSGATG
The assay is described as follows: protein-binding microarray (PBM); PBM: ~300 nM protein, 6 mM HEPES pH 7.8, 80 mM KCl, 0.5 mM EDTA, 0.5 mM EGTA, 6% glycerol, 35 ng/ul poly-dIdC, 1% milk, 1 h, room temperature; Ap Aiptasia and Nv Nematostella (sea anemones) / Co Capsaspora / Aq Amphimedon (sponge) / Dm Drosophila / Hu human; RHD is the Rel homology domain; high values mean tight binding. As to conditions: dsDNA, one strand shown.
“CCGATTAACATCAGGGGATATAATGATGTTAATCGGGTCTTGATTCGCTTGACGCTGCTG” came in with a binding signal of 6.48 z-score.

Consider “CCGATTAACATCAAAATTCCCTGTGATGTTAATCGGGTCTTGATTCGCTTGACGCTGCTG”, for which the binding signal amounted to 6.24 z-score.

On to “CCGATTAACATCACCCCCCCCCCTGATGTTAATCGGGTCTTGATTCGCTTGACGCTGCTG”, for which the binding signal amounted to 5.24 z-score.
